Test results published in PubChem BioAssay (NCI).
This is part of a sample that, as a whole, favours compounds with a hit. Of some 83,000 tested, about 20% had one in any assay.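 96-well plates, one dose, 48 hours. Percent growth reported; active if below 10.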 Unmarked numbers belong to inactive results. Calls of active or inactive are those of the source.

Each compound was assayed on SF-295 CNS (assay: NCI-60 one-dose screen, 48 h (100 = growth as untreated, 0 = no growth, -100 = all killed)). Conditions: 10 µM unless noted.
Compound `CCN1C(=O)N(CC)C2C1NN=c1s/c(=C\c3ccccc3F)c(=O)n12` (stereo not given) has a growth of 12.4%. `O=C(CSC(=S)n1cnnc1)NC(=O)c1ccccc1` gave a growth of 106%. With `CC(=O)n1nc(C(=O)OC(C)(C)c2ccccc2)c2ccccc21` the growth was 93.1%. Compound `Oc1c(I)cc(I)cc1CNCc1ccccn1` has a growth of 25.7%. `COc1ccc(C(=O)Nc2cccc(-c3cc(=O)c4c(OC)c(OC)c(OC)cc4o3)c2)cc1` showed a growth of 59.6%. `COc1ccccc1NC(=O)N=Nc1c(O)[nH]c2ccccc12` was tested, and the growth was 94.1%. `O=C(CSc1nnc(-c2cnccn2)n1-c1ccccc1)c1ccc(Cl)cc1` was tested, and the growth was 99.3%. `COc1ccc(/C=C(\C#N)n2nnc3ccc(Cl)cc32)cc1` was tested, and the growth was 85.7%. For `Cc1ccc(C[P+](c2ccccc2)(c2ccccc2)c2ccccc2)cc1`, the growth was 2.31% (active). For `COc1ccc2[nH]c(C(=O)N3CCN(C(=O)OCc4ccc5c(Cl)cc(Cl)c(O)c5n4)CC3)cc2c1`, the growth was 34%. For `COc1ccc(C(=O)/C=C/c2c(C(F)(F)F)nc3ccccn23)cc1OC`, the growth was 0.39% (active). With `Cn1c(=O)c2nc(/C=C/c3ccccc3)c(=O)[nH]c2n(C)c1=S` the growth was 99.8%. In the case of `Cc1c[n+](Cc2ccc3ccccc3c2)cn1Cc1ccc2ccccc2c1`, the growth is reported as 45.5%. With `O=C1/C(=C/c2ccccc2O)CC/C1=C\c1ccccc1O` the growth was 98.6%. With `N#Cc1ccc2c(c1)C(=O)c1c-2n(CCCN)c(=O)c2cc([N+](=O)[O-])ccc12` the growth was -73.9% (active). `CCCCCCCCCCCCCCCCOCCCOP(=O)(O)C1CCCN(O)C1=O` (stereo not given) was tested, and the growth was 3.46% (active). In the case of `CCOC(=O)C#Cc1c(C(=O)OCC)nnn1Cc1ccc([N+](=O)[O-])cc1`, the growth is reported as 99.8%. Work on `CCN1C(=S)N(c2ccccc2)C2NC(=S)N(/N=C/C=C/c3ccccc3OC)C21` (stereo not given) yielded a growth of 13.7%. In the case of `CCOc1nc(-c2ccccc2)cc2c(O)c(C(=O)N/N=C/c3ccccc3)[nH]c(=O)c12`, the growth is reported as 134%. With `CCNCCNc1cc(-c2ccc(C(F)(F)F)cc2)c(C#N)c2nc3ccccc3n12` the growth was -72.5% (active). Compound `NC(N)=NCCCCCNc1noc(Cc2c[nH]c3cc(Br)ccc23)n1` has a growth of 80.2%. `Cc1c(O)cc(-c2cnc(Nc3ccccc3)s2)c(O)c1C` showed a growth of 98.9%. For `CCCCCCCCCc1ccc(OCCOCCOCCOCCOCCOCCOCCOCCOCCO)cc1`, the growth was 0.0887% (active). `CCOC(=O)C1=C(N)Oc2c(sc3c(F)cccc23)C1c1ccc(O)cc1` (stereo not given) gave a growth of 56.3%. With `CCOC(=O)c1cc(C)n(-c2ccc(C(=O)O)cc2)c1C` the growth was 90.7%. With `O=c1[nH]c(-c2ccccc2)nc2sc3cc(O)ccc3c12` the growth was 95.3%. In the case of `CCc1ccccc1-n1c(-c2ccc(OC)cc2)cc(-c2ccc(OC)cc2)c(C#N)c1=O`, the growth is reported as 55.1%. For `COC(=O)C1Cc2ccccc2CN1C(=O)c1ccc2c(c1)Cc1ccccc1-2` (stereo not given), the growth was 30.2% [50 µM]. Compound `COc1cccc(/C=C2\COc3ccc(O)c(O)c3C2=O)c1` has a growth of 79.1%. In the case of `CCCCn1c(=O)[nH]c(N)c([C@@H]2c3c([nH]c(=O)n(CCCC)c3=O)Oc3ccc4ccccc4c32)c1=O`, the growth is reported as 89.1%. In the case of `COc1cc2c(c(OC)c1OC)CCC(c1cccc(NC(=O)c3ccc(Br)cc3)c1)O2` (stereo not given), the growth is reported as 66.9%. In the case of `NC(=O)C(=O)c1ccccc1NC=O`, the growth is reported as 104%. In the case of `NC(=O)c1cc(I)ccc1NC(=O)/C=C/c1ccccc1`, the growth is reported as -18.4% (active). For `O=[N+]([O-])c1ccc(O)cc1Br`, the growth was 89.4%. In the case of `COc1ccc(OC)c(Nc2nnc(-c3ccc(O)c(OC)c3)o2)c1`, the growth is reported as 100%. `C=CCn1c(C)nc2ccc(Nc3nc(Nc4ccc5nc(C)n(CC=C)c5c4)c4ccccc4n3)cc21` was tested, and the growth was -67.5% (active). Work on `Cn1c(=O)cc2c3c(c(NCCCO)ccc31)C(=O)c1ccccc1-2` yielded a growth of 42.8%. In the case of `O=S(=O)(c1ccccc1)n1cc2c(c1)-c1nc(Nc3ncccn3)sc1CC2`, the growth is reported as 67.3%. In the case of `O=S(=O)(NCCCNc1nccc(-c2c(-c3ccc(F)c(O)c3)nc3sccn23)n1)c1ccccc1`, the growth is reported as 92.6%. With `C=C(C)[C@@H]1CC[C@]2(C(=O)O)CC[C@]3(C)[C@H](CC[C@@H]4[C@@]5(C)CCC(NC(=O)c6cccc(OC(C)=O)c6OC(C)=O)C(C)(C)[C@@H]5CC[C@]43C)[C@@H]12` (stereo not given in full) the growth was -29.6% (active).

What follows are compounds tested on SF-539 CNS in the same assay as above. Conditions: 10 µM unless noted.
In the case of `CCN1C(=O)N(CC)C2C1NN=c1s/c(=C\c3ccccc3F)c(=O)n12` (stereo not given), the growth is reported as -18.1% (active). Work on `O=C(CSC(=S)n1cnnc1)NC(=O)c1ccccc1` yielded a growth of 100%. For `CC(=O)n1nc(C(=O)OC(C)(C)c2ccccc2)c2ccccc21`, the growth was 97.7%. `Oc1c(I)cc(I)cc1CNCc1ccccn1` was tested, and the growth was 20.2%. In the case of `COc1ccc(C(=O)Nc2cccc(-c3cc(=O)c4c(OC)c(OC)c(OC)cc4o3)c2)cc1`, the growth is reported as 66.3%. For `COc1ccccc1NC(=O)N=Nc1c(O)[nH]c2ccccc12`, the growth was 98.3%. `O=C(CSc1nnc(-c2cnccn2)n1-c1ccccc1)c1ccc(Cl)cc1` gave a growth of 103%. `COc1ccc(/C=C(\C#N)n2nnc3ccc(Cl)cc32)cc1` showed a growth of 53.2%. In the case of `Cc1ccc(C[P+](c2ccccc2)(c2ccccc2)c2ccccc2)cc1`, the growth is reported as 16.3%. In the case of `COc1ccc2[nH]c(C(=O)N3CCN(C(=O)OCc4ccc5c(Cl)cc(Cl)c(O)c5n4)CC3)cc2c1`, the growth is reported as -99.3% (active). In the case of `COc1ccc(C(=O)/C=C/c2c(C(F)(F)F)nc3ccccn23)cc1OC`, the growth is reported as -13.3% (active). `Cn1c(=O)c2nc(/C=C/c3ccccc3)c(=O)[nH]c2n(C)c1=S` was tested, and the growth was 104%. `Cc1c[n+](Cc2ccc3ccccc3c2)cn1Cc1ccc2ccccc2c1` gave a growth of 33.1%. `O=C1/C(=C/c2ccccc2O)CC/C1=C\c1ccccc1O` showed a growth of 82.3%. For `N#Cc1ccc2c(c1)C(=O)c1c-2n(CCCN)c(=O)c2cc([N+](=O)[O-])ccc12`, the growth was -98.2% (active). `CCCCCCCCCCCCCCCCOCCCOP(=O)(O)C1CCCN(O)C1=O` (stereo not given) was tested, and the growth was -4.5% (active). Work on `CCOC(=O)C#Cc1c(C(=O)OCC)nnn1Cc1ccc([N+](=O)[O-])cc1` yielded a growth of 47.3%. With `CCN1C(=S)N(c2ccccc2)C2NC(=S)N(/N=C/C=C/c3ccccc3OC)C21` (stereo not given) the growth was -18.3% (active). `CCOc1nc(-c2ccccc2)cc2c(O)c(C(=O)N/N=C/c3ccccc3)[nH]c(=O)c12` showed a growth of 112%. In the case of `CCNCCNc1cc(-c2ccc(C(F)(F)F)cc2)c(C#N)c2nc3ccccc3n12`, the growth is reported as -88% (active). For `NC(N)=NCCCCCNc1noc(Cc2c[nH]c3cc(Br)ccc23)n1`, the growth was 71.8%. `Cc1c(O)cc(-c2cnc(Nc3ccccc3)s2)c(O)c1C` showed a growth of 95%. `CCCCCCCCCc1ccc(OCCOCCOCCOCCOCCOCCOCCOCCOCCO)cc1` showed a growth of 29%. `CCOC(=O)C1=C(N)Oc2c(sc3c(F)cccc23)C1c1ccc(O)cc1` (stereo not given) gave a growth of 42.5%. `CCOC(=O)c1cc(C)n(-c2ccc(C(=O)O)cc2)c1C` showed a growth of 105%. In the case of `O=c1[nH]c(-c2ccccc2)nc2sc3cc(O)ccc3c12`, the growth is reported as 82.8%. In the case of `CCc1ccccc1-n1c(-c2ccc(OC)cc2)cc(-c2ccc(OC)cc2)c(C#N)c1=O`, the growth is reported as 23%. For `COC(=O)C1Cc2ccccc2CN1C(=O)c1ccc2c(c1)Cc1ccccc1-2` (stereo not given), the growth was 70.1% [50 µM]. In the case of `COc1cccc(/C=C2\COc3ccc(O)c(O)c3C2=O)c1`, the growth is reported as -54.7% (active). `CCCCn1c(=O)[nH]c(N)c([C@@H]2c3c([nH]c(=O)n(CCCC)c3=O)Oc3ccc4ccccc4c32)c1=O` was tested, and the growth was 95.8%. `COc1cc2c(c(OC)c1OC)CCC(c1cccc(NC(=O)c3ccc(Br)cc3)c1)O2` (stereo not given) was tested, and the growth was 97.3%. With `NC(=O)C(=O)c1ccccc1NC=O` the growth was 102%. `NC(=O)c1cc(I)ccc1NC(=O)/C=C/c1ccccc1` was tested, and the growth was -22% (active). In the case of `O=[N+]([O-])c1ccc(O)cc1Br`, the growth is reported as 91.6%. Work on `COc1ccc(OC)c(Nc2nnc(-c3ccc(O)c(OC)c3)o2)c1` yielded a growth of 49.9%. For `C=CCn1c(C)nc2ccc(Nc3nc(Nc4ccc5nc(C)n(CC=C)c5c4)c4ccccc4n3)cc21`, the growth was -93.8% (active). Work on `Cn1c(=O)cc2c3c(c(NCCCO)ccc31)C(=O)c1ccccc1-2` yielded a growth of 50%. `O=S(=O)(c1ccccc1)n1cc2c(c1)-c1nc(Nc3ncccn3)sc1CC2` gave a growth of 35.6%. In the case of `O=S(=O)(NCCCNc1nccc(-c2c(-c3ccc(F)c(O)c3)nc3sccn23)n1)c1ccccc1`, the growth is reported as 88.2%. With `C=C(C)[C@@H]1CC[C@]2(C(=O)O)CC[C@]3(C)[C@H](CC[C@@H]4[C@@]5(C)CCC(NC(=O)c6cccc(OC(C)=O)c6OC(C)=O)C(C)(C)[C@@H]5CC[C@]43C)[C@@H]12` (stereo not given in full) the growth was -26.4% (active).
